Screens: PubChem, National Center for Advancing Translational Sciences (NCATS)
RORgamma inh: ROR gamma (mouse) transcription inhibition. hit rate 5.4% among 310,000. Potency, µM (top dose mostly 53.6 µM), without a hit: at the top dose activity change, negative = inhibition, hits mostly inhibitors. P51450. Drosophila S2 Gal4-RORgamma UAS-luciferase reporter, 20 h. AID 2551; further: potency means the concentration at half of the fitted maximal effect; nearly all actives have a fitted effect of over 60% in size
Target sequence (P51450 whole entry, looked up, the tested form may be a part): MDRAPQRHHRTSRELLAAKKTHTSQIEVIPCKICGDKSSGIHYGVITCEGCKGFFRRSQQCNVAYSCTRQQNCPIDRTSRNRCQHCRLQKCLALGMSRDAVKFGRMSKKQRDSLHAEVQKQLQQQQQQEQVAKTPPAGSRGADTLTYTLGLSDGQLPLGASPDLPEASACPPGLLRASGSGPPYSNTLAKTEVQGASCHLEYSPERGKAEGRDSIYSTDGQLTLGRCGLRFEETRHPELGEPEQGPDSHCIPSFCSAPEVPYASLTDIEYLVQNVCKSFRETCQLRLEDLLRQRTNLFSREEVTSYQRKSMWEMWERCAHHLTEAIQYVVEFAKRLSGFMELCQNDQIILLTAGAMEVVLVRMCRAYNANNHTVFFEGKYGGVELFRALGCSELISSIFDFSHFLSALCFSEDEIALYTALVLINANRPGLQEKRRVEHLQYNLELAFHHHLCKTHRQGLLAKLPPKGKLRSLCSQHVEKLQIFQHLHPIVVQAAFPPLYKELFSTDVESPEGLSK
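Schneider cells (Drosophila), stable Gal4 DBD–ROR gamma + UAS-luc; 1 hr cmpd preincubation; Cu2+ induction 700 uM final; 20 hr ambient; luminescence.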
LDHA block: blocks human lactate dehydrogenase A. P00338. purified LDHA, NADH/diaphorase-resazurin fluorescence; hits give low values. activity change, % (values are at about 110 or 230 µM). hit rate 0.15% among 480,000. AID 1347041; in the data active means activity change below about -30%; inconclusive means mostly about -25% to -30%;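 further: plate controls were DMSO wells for no effect and wells without enzyme for full effect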
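Human LDH5 (2 nM) was incubated with 0.06 mM NADH and 0.2 mM pyruvate for 5 min at room temperature in Tris pH 7.4. Remaining NADH was coupled through diaphorase/resazurin, and resorufin fluorescence was read at 0 and 20 min.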
TDP1 cell noCPT: qHTS for Inhibitors of human tyrosyl-DNA phosphodiesterase 1 (TDP1): qHTS in cells in absence of CPT; Potency, µM (top dose mostly 46.2 µM), inactives show top-dose activity change, negative = growth inhibition, hits mostly inhibitors; AID 686978, 2013; DT40 Tdp1-/- hTDP1 cells, no CPT, ATP luminescence, 48 h; hit rate 15% among 420,000; further: potency means the concentration at half of the fitted maximal effect; nearly all actives have a fitted effect of over 55% in size
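Cells were dispensed at 400 per well, compounds added by pin tool, plates incubated ≥48 hr at 37 °C, then CellTiter-Glo added for 30 min at room temperature before luminescence reading. Line: DT40 Tdp1-/- complemented with hTDP1; camptothecin omitted.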
IL-1B inflam inh: blocks inflammasome-driven IL-1 beta release | activity change, % at 57.5 µM | hit rate 4.7% among 360,000 | THP-1 LPS/ATP IL-1B secretion, AlphaLISA, 16 h; hits give low values | AID 743279; in the data active means activity change below about -50%; inconclusive means mostly about -30% to -49%
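Secreted IL-1B measured by AlphaLISA bead assay after 16 h compound exposure of THP-1 cells; compounds (final up to 57.5 uM) added 1 h before LPS (250 ng/mL) and ATP (1.25 mM) stimulation; lower signal means less secretion.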
TDP1 cell CPT: DT40-hTDP1 cell growth loss with CPT; Potency, µM (top dose mostly 46.2 µM), for inactives: at the top dose activity change, negative = growth inhibition, most hits filed as inhibitors; chicken DT40 Tdp1-/-;hTDP1 cells + 20 nM CPT, ATP luminescence, 48 h; AID 686979; hit rate 12% among 420,000; further: potency means the concentration at half of the fitted maximal effect; nearly all actives have a fitted effect of over 55% in size
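Chicken DT40 Tdp1-/- cells stably complemented with human TDP1 were seeded at 400 cells/well in medium containing 20 nM camptothecin, exposed to pin-transferred compounds, and grown at 37 °C for at least 48 hr. Viability was read as ATP luminescence.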
VP16 counter: Gal4-VP16 reporter inhibition counter-screen | hit rate 3.5% among 310,000 | Drosophila S2 Gal4-VP16 UAS-luciferase, luminescence, 20 h | Potency, µM (doses to about 53.6 µM), for inactives: at the top dose activity, negative = inhibition, most hits filed as inhibitors | AID 2546;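 further: Gal4-VP16 expression switched on by copper sulfate through the metallothionein promoter; potency means the concentration at half of the fitted maximal effect; nearly all actives have a fitted effect of over 50% in size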
Starred values were filed as active, the others as inactive; u = inconclusive; x = no result shown. Only some compounds are listed: those with a hit (about 18% of all), similar ones and a draw of the others. Unless noted, the call rests on the fitted dose curve; in most records, active means well fitted curve in the direction sought with a large enough effect; inconclusive means small, poorly fitted or top-dose-only effect, or another doubt; inactive means no such curve, though single readings can be large; an effect the other way counts as inactive or inconclusive. Unless noted, on the % scale 0 is the no-effect control and ±100 the full control effect.

SMILES	RORgamma inh	LDHA block	TDP1 cell noCPT	IL-1B inflam inh	TDP1 cell CPT	VP16 counter
O=C(Nc1nnc(-c2ccc3c(c2)CCCC3)o1)c1c(F)cccc1F	0.501µM*	-6.0	-19.0%	3.2	10.4%	4.47µM*
NCCSc1c(-c2ccccc2)[nH]c2ccccc12	13.4%	-5.8	20.6µM*	-21.4	u	11.3%
Cc1oc2ncn(C)c(=O)c2c1C(=O)N1CCN(c2ccccc2F)CC1	x	-1.6	-4.3%	x	27.7%	x
Cc1cccc(N(Cc2ccccc2)C(=O)CCl)c1	10µM*	0.7	u	-6.4	2.31µM*	-25.1%
CCOc1cccc(C(=O)Nc2scc(-c3ccccc3Cl)c2C(=O)OC)c1	x	1.1	x	x	x	x
Cc1ccc(-n2ncc3c(NC4CCCCC4)ncnc32)cc1Cl	x	14.4	16.4µM*	x	20.6µM*	x
COC(=O)c1ccc(CN2CCCC2)cc1	x	-3.5	x	x	x	x
Cc1cccc(CSc2nc3nc(C)cc(C)n3n2)c1	u	-1.5	-20.9%	0.0	u	5.9%
Cc1cccc(N2CCN(C(=O)c3ccc(N4CCCC4=O)cc3)CC2C)c1 (stereo not given)	11.5%	2.0	u	-20.6	u	-5.1%
COc1ccc(Nc2nnc(SC(C(=O)Nc3cc(C)ccc3C)c3ccccc3)s2)cc1 (stereo not given)	-30.3%	-4.7	20.6µM*	2.9	u	6.5%
O=C(COc1ccc(Br)cc1)N(Cc1nnc(-c2ccccc2Cl)o1)C1CC1	x	-8.4	23.1µM*	-3.7	23.1µM*	x
Cc1ccc(CCNC(=O)c2nn(C)c3c2CSc2ccccc2-3)cc1	x	-5.9	-12.9%	x	-23.5%	x
COC(=O)Cn1c(=O)c2c3c(sc2n(CC(=O)c2ccc(Cl)cc2)c1=O)CCC3	x	-3.4	x	x	x	x
CCCCC12CN3CCN(CC(C3)/C1=N\NC(=S)NC)C2	x	-5.4	x	x	x	x
Cc1ccccc1NC(=O)CSc1nc2ccccc2nc1C	x	-19.1	x	x	x	x
COc1cc2c(NC3CCN(C)CC3)nc(N3CCCN(C)CC3)nc2cc1OCC1CCCCN1 (stereo not given)	x	7.1	u	x	11.2µM*	x
Cc1ccccc1CN1C(=O)c2ccccc2Sc2ccc(C(=O)NCCc3ccccc3)cc21	x	-4.7	20.6µM*	x	16.4µM*	x
Cc1cc[n+](C)c2ccccc12	x	-5.9	-20.8%	x	4.4%	x
O=C1NC(=Nc2ccc(O)cc2)S/C1=C/c1ccco1	-1.1%	-2.9	18.4µM*	19.4	u	11.2%
Cc1ccc(NC(=O)CN2CCN(C(=O)CCNS(=O)(=O)c3ccc4ccccc4c3)CC2)cc1	x	2.6	x	x	x	x
O=C(C1CC12CCN(Cc1cccc3cccnc13)CC2)N1CCN(Cc2cccs2)CC1 (stereo not given)	x	x	u	x	1.64µM*	x
O=C(CCCN1C(=O)/C(=C/c2ccccc2)SC1=S)Nc1ccc(C(=O)O)c(O)c1	u	1.8	-17.3%	10.0	5.6%	-29.2%
CCOc1ccc(C(C(=O)NC2CCCC2)N(CCCO)C(=O)c2ccc(-c3ccccc3)[nH]2)cc1 (stereo not given)	31.3%	-8.6	18.4µM*	-20.8	20.6µM*	2.5%
CC1CCCN(C(=O)c2ccc(Cl)c(S(=O)(=O)N3CCCCCC3)c2)C1 (stereo not given)	x	-2.1	18.4µM*	-7.4	u	x
O=C(N/N=C\C=C\c1ccc2c(c1)OCO2)c1cccnc1	5.62µM*	4.1	u	-0.9	u	11.2µM*
SMILES	RORgamma inh	LDHA block	TDP1 cell noCPT	IL-1B inflam inh	TDP1 cell CPT	VP16 counter
COc1ccc(OCc2cc(C(=O)NCC(C)Oc3cccnc3)no2)c(Cl)c1 (stereo not given)	u	-4.0	u	-17.5	u	4.2%
O=c1[nH]c(=O)n(Cc2ccco2)c2c1C(C(F)(F)F)(C(F)(F)F)N=C(CCc1ccccc1)N2	u	-5.3	u	u	17.8µM*	-12.0%
Cc1[nH]c2ccccc2c1C=NNC(=O)c1cc(-c2cccnc2)nc2ccccc12	x	-7.0	7.31µM*	21.5	13µM*	x
COc1ccc(N(C(=O)/C=C\C(=O)Nc2ccc(Cl)cc2)C(C(=O)NCc2ccco2)c2ccc(C)cc2)cc1 (stereo not given)	x	-1.0	18.4µM*	x	16.4µM*	x
O=C(Cn1ccn(-c2ccc(F)c(F)c2)c(=O)c1=O)Nc1cccc(Cl)c1	x	1.0	x	x	x	x
S=C(N/N=C/c1ccccc1Cl)Nc1ccccc1	0.708µM*	-5.6	u	12.0	16.4µM*	0.0%
COC(=O)c1ccc(C(C(=O)NCc2ccccc2)N(Cc2cccs2)C(=O)c2cnccn2)cc1 (stereo not given)	2.2%	3.7	16.4µM*	-0.8	u	-9.0%
CC1(C)OC2C(CO)OC(n3cnc4c(=S)nc[nH]c43)C2O1 (stereo not given)	-31.4%	-15.1	-1.4%	4.8	-1.9%	-6.7%
COc1ccc(CN(CCC(c2ccccc2)C2CCOC(C)(C)C2)C(C)=O)cc1 (stereo not given)	4.8%	-4.5	18.4µM*	u	u	-7.8%
C/C(=N/Nc1nc(-c2ccccc2)cc(-c2ccc(F)cc2)n1)c1cccc(N)c1	11.2µM*	3.2	u	-61.0*	u	14.1µM*
Cc1ccc(C2=NS(=O)(=O)N(C)C(C(=O)N3CCN(c4ccccc4)CC3)=C2)cc1	x	-0.2	x	x	x	x
CCOC(=O)Cc1nnc(SC(C)C(=O)Nc2ccc(F)c(F)c2)n1C (stereo not given)	x	3.2	x	x	x	x
CCCCc1noc(CN2CCc3cc(OC)c(OC)cc3C2CC(=O)OC)n1 (stereo not given)	x	5.3	x	x	x	x
Cc1n[nH]c(C)c1S(=O)(=O)N(CC(=O)NCc1ccccc1Cl)c1ccc(C(C)C)cc1	x	-0.4	16.4µM*	x	u	x
CCCCn1c(=O)n(CC(=O)Nc2ccc3c(c2)CCC3)c(=O)c2c1ncn2Cc1ccco1	x	6.5	x	x	x	x
Cn1nc(C(=O)Nc2cc(C(F)(F)F)ccc2N2CCOCC2)c2ccccc2c1=O	x	3.2	x	x	x	x
CC(=O)N1CCN(S(=O)(=O)c2cccc3cc(C)cnc23)CC1	x	-1.3	x	x	x	x
O=C1CC2(C(=O)Nc3ccccc32)c2sc(C(=O)O)c(-c3ccccc3)c2N1 (stereo not given)	x	-2.6	x	x	x	x
CCOc1ccc(Oc2nc(NCC(C)C)nc(NC(C)(C)C)n2)nn1	x	-1.1	u	x	u	x
Cc1ccc(NC(=O)c2sc3nc(-c4ccc(F)cc4)ccc3c2N)cc1F	x	0.5	20.6µM*	x	11.6µM*	x
COc1cc(OC)c(C(=O)O/N=C(\N)c2ccccn2)cc1OC	27.0%	1.1	-29.5%	-25.5	-27.5%	2.1%
COc1ccc(NC(=O)/C=C2\SC(=O)NC2=O)cc1	-1.1%	-11.1	13.3%	-50.8*	11.5%	2.9%
Cc1cccc(C2CCCCC2)c1O	x	-3.6	x	x	x	x
CCCCn1ccc2nc3ccn(-c4ncn[nH]4)c(=O)c3cc2c1=O	x	8.7	x	x	x	x
